Where “and” joins values, the source holds several entries; their conditions need not be identical. Equal values may be shown once. Inconclusive results are not listed. Calls of active or inactive are those of the source. Unless noted, the call rests on the fitted dose curve; in most records, active means well fitted curve in either direction with a large enough effect (not every such curve was filed as active); inconclusive means small, poorly fitted or top-dose-only effect, or another doubt; inactive means flat fitted curve, though single readings scatter.
Assays:
[1] = target: Lysosomal acid glucosylceramidase (Homo sapiens) (UniProt P04062); assay: Glucocerebrosidase-p2 (AID 348; in the data active means potency below about 10 µM; further: potency means the concentration at half of the fitted maximal effect); details: purified GBA, blue fluorogenic substrate, 40 min
Lysosomal acid glucosylceramidase (Homo sapiens), sequence (P04062 whole entry, looked up): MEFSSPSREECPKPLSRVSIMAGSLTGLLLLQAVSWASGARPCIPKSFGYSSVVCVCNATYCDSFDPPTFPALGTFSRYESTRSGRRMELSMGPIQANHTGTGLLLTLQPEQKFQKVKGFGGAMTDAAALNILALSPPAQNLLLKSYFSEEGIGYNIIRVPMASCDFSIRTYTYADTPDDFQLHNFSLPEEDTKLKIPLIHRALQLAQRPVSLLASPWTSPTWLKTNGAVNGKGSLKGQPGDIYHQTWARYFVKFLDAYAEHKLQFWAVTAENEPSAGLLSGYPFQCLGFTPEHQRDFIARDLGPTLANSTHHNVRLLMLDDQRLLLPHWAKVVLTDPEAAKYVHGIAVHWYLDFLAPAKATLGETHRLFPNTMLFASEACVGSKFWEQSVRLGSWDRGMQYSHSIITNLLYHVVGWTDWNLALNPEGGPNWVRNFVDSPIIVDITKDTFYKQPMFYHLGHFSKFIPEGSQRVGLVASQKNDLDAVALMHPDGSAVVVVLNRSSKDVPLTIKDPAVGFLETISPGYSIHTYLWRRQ
In short: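 Normal human glucocerebrosidase (0.2 nM) with blue fluorogenic substrate (80 uM final) in citrate/phosphate pH 5.9 with 10mM sodium taurocholate, 0.01% tween-20; 40 min RT, NaOH/glycine stop; fluorescence Ex 365/Em 440; AC50 from a titration from 0.6 nM upwards.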

[2] = AP1 Signaling Pathway (AID 357); details: ME-180 AP-1-bla reporter, EGF-induced, beta-lactamase ratio, 5 h; further: on the % scale 0 is the no-effect control and ±100 the full control effect
In short: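 ME-180 cells with beta-lactamase reporter under AP-1 response element, stimulated with EC50 EGF; compounds tested in titration series, 5 h at 37 °C. CCF4 substrate added 2.5 h at room temperature; 460/530 nm emission ratio gave %activity and AC50.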

[3] = target: Cytochrome P450 1A2 (Homo sapiens) (UniProt P05177); assay: p450-cyp1a2 (AID 410; calls by dose curve; further: potency means the concentration at half of the fitted maximal effect;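 on activity change, negative = inhibition: -100% = full effect of reference inhibitor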)
Cytochrome P450 1A2 (Homo sapiens), sequence (P05177 whole entry, looked up): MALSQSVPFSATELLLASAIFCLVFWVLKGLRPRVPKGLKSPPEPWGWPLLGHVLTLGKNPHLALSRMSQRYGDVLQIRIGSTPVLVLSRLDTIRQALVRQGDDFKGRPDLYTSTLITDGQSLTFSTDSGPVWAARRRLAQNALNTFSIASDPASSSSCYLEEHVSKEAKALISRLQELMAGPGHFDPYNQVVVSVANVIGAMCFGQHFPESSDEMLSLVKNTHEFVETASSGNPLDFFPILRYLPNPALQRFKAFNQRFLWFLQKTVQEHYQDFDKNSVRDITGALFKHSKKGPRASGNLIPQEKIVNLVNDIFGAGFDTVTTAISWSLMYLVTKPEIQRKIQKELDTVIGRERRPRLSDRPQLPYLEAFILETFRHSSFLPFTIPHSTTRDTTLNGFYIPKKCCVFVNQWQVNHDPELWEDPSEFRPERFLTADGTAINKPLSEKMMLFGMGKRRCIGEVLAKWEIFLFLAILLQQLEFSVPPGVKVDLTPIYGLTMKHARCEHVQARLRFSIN
In short: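 O-Demethylation of luciferin 6' methyl ether by human CYP1A2 is monitored as luciferase luminescence. Substrate sits at Km (100uM); enzyme is 20nM. Values are scaled to 57 uM furafylline as maximal inhibition.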

[4] = NFAT Signaling Pathway (AID 444); details: Jurkat NFAT-bla M1, carbachol, beta-lactamase ratio, 5 h; at 7.69 µM (top of the series) unless noted;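 further: carbachol stimulus at about its EC50 of 1 µM final; on the % scale 0 is the no-effect control and ±100 the full control effect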
In short: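 Jurkat cells with NFAT-driven β-lactamase reporter and co-expressed M1 receptor, stimulated with carbachol (final 1 uM, ~EC50), compound titration, 5 h at 37 °C. CCF4 loaded 1 h at RT; 460/530 nm ratio gave %activity and AC50.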

[5] = Stat Signaling Pathway (AID 446); details: ME-180 SIE beta-lactamase reporter, IL-6 stimulated, 5 h;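 further: ME-180 cervical cancer cells given 40 pM IL-6 alongside compound; SIE-controlled beta-lactamase reporter measured as 460/530 nm FRET emission ratio; on the % scale 0 is the no-effect control and ±100 the full control effect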
In short: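 FRET read-out (405 nm excitation, 460/530 nm emission) of a beta-lactamase reporter under a STAT-inducible element in ME-180 cervical carcinoma cells. Cells with compound receive 40 pM IL-6 for 5 h. Values are normalised to AC90 stimulation and AC90 JAK-inhibitor controls.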

[6] = target: Glucocorticoid receptor (Homo sapiens) (UniProt P04150); assay: GR-GFP Redistribution (AID 450;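 active means compounds whose dose series gives a full or clear partial fitted curve of increased nuclear translocation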; further: potency means the concentration at half of the fitted maximal effect); details: U2OS GR-GFP nuclear translocation, laser cytometry, 2 h
Glucocorticoid receptor (Homo sapiens), sequence (P04150 whole entry, looked up, the tested form may be a part): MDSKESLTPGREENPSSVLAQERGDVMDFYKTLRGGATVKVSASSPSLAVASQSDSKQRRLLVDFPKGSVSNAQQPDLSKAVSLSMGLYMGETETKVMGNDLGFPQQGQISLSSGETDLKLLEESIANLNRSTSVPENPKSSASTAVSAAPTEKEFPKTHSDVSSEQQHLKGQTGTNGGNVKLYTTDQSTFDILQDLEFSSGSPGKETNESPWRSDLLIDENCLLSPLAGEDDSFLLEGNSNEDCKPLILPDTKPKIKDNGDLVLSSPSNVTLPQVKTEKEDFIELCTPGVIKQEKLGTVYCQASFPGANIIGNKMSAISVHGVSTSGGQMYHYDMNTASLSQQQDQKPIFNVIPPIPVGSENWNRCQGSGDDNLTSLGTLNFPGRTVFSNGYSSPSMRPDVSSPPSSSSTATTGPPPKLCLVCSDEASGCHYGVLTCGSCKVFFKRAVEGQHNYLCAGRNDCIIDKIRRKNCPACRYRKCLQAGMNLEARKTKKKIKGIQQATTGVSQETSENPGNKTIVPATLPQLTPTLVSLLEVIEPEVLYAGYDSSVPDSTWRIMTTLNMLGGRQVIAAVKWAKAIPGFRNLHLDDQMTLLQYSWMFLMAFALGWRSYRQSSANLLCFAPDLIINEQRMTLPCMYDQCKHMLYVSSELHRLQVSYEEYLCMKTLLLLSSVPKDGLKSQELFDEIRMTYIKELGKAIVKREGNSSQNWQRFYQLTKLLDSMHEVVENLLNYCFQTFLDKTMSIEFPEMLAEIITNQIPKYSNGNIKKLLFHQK

[7] = target: Glucocorticoid receptor (Homo sapiens) (UniProt P04150); assay: GR-EFC Redistribution (AID 451; calls by dose curve; further: potency means the concentration at half of the fitted maximal effect); details: CHO-K1 GR-EFC translocation, beta-gal luminescence, 2 h
In short: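 CHO-K1 cells expressing nuclear EA and GR-ED fragments of b-gal; compounds titrated up to 46 uM final, 2 h at 37 C. GR nuclear translocation read as complemented b-gal luminescence after 1 h RT detection.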

[8] = target: Mitogen-activated protein kinase 10 (Mus musculus) (UniProt Q61831); assay: JNK3 AlphaScreen Assay (AID 530);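 further: kinase came from lysate of stimulated human HepG2 cells; signal reports phosphorylation of biotinylated GST-cJun 1-79 at Ser73 with 10 µM ATP; on the % scale 0 is the no-effect control and ±100 the full control effect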
In short: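 Activity was read by AlphaScreen after JNK3-containing HepG2 lysate (cytokine pre-activated) phosphorylated biotinylated GST-cJun with 10 uM ATP at room temperature. Phospho-Ser73 cJun antibody with Protein-A acceptor beads provided detection.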

[9] = target: 3',5'-cyclic-AMP phosphodiesterase 4B (Homo sapiens) (UniProt Q07343); assay: qHTS Assay for Inhibitors of PDE-IV (AID 607; active means well fitted activation curve with a large enough effect in the main read-out, with a control signal flat, not every such curve was filed as active; further: % of control where 0% means no effect)
3',5'-cyclic-AMP phosphodiesterase 4B (Homo sapiens), sequence (Q07343 whole entry, looked up): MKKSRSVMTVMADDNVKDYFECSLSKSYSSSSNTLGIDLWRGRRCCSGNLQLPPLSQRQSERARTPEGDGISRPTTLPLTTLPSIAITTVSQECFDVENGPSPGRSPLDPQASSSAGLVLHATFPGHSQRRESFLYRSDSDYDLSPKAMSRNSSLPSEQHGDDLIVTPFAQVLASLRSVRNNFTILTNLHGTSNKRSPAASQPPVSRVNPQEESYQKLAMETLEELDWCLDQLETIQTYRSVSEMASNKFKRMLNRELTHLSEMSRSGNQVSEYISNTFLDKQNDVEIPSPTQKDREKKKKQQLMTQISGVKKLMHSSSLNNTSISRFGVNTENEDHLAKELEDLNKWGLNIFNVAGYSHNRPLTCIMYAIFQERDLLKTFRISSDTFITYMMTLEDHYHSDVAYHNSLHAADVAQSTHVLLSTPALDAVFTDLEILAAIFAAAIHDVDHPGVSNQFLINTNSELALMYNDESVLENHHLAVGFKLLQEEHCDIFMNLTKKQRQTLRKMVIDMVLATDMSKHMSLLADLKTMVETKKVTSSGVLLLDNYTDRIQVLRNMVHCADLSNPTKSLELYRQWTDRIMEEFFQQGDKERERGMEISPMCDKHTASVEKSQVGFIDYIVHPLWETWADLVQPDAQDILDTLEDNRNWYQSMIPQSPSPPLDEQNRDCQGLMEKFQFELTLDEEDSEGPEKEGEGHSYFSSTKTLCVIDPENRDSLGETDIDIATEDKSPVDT
In short: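 Cell-based read-out of cAMP via a modified cyclic nucleotide-gated channel and membrane potential dye (535/590 nm) in HEK293 cells expressing PDE4 endogenously. Compounds tested up to 22.9 uM final; 100 uM RO 20-1724 reference.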

[10] = qHTS Assay for Lipid Storage Modulators (AID 1519; calls by dose curve); details: Drosophila S3 cells, BODIPY lipid droplet/cell ratio, laser cytometry, cells loaded with oleic acid
In short: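 Cells seeded at 5,000 per well were treated with compounds over a concentration series and loaded with oleic acid (400 uM, as added). Lipid droplet fluorescence (488 nm excitation, 500-530 nm channel) was read by laser-scanning cytometry and normalized to 20 uM Triacsin C.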

[11] = target: Ubiquitin carboxyl-terminal hydrolase 1 (Homo sapiens) (UniProt O94782); assay: Inhibitors of USP1/UAF1: Pilot qHTS (AID 504865; active means well fitted curve in the direction sought with a large enough effect; an effect the other way counts as inactive or inconclusive;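 further: rhodamine fluorescence freed from ubiquitin-rhodamine substrate followed over time; top concentration of the series differs between compounds; on the % scale 0 is the no-effect control and ±100 the full control effect; nearly all actives have a fitted effect of over 35% in size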)
Ubiquitin carboxyl-terminal hydrolase 1 (Homo sapiens), sequence (O94782 whole entry, looked up): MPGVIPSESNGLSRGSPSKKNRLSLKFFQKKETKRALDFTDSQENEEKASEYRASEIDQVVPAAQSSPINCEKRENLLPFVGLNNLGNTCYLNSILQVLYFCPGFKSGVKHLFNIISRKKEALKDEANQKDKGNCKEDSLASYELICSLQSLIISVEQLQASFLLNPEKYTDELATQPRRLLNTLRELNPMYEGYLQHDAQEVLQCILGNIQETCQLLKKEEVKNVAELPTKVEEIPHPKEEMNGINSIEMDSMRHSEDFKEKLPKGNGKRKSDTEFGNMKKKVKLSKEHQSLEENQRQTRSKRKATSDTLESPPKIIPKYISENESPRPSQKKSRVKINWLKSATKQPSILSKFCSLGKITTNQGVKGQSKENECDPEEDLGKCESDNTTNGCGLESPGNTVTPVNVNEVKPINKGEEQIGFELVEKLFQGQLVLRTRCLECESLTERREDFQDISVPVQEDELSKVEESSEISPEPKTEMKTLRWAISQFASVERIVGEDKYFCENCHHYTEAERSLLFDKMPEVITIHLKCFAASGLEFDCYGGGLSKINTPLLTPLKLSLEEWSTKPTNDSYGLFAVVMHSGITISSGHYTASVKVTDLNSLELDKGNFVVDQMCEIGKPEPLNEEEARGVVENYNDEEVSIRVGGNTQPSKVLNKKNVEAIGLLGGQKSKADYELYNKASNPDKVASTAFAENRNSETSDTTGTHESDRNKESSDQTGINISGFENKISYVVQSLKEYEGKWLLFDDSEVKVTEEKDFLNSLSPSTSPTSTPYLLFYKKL
In short: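 In 50mM HEPES pH 7.8 containing 0.5mM EDTA, 1mM TCEP, 0.1 mg/ml BSA and 0.01% Tween-20, 1nM USP1/UAF1 is exposed to compound for 15 min, then Ub-Rho (150nM final) is added and fluorescence is read over time.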

[12] = qHTS profiling for inhibitors of Plasmodium falciparum proliferation (AID 504749; active means well fitted curve in the direction sought with a large enough effect; an effect the other way counts as inactive or inconclusive;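 further: 0% = DMSO vehicle and full inhibition = artemisinin control; nearly all actives have a fitted effect of over 60% in size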); details: P. falciparum in erythrocytes, SYBR Green DNA, 72 h, at 28.7 µM (top of the series)
In short: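 Each compound contacts P. falciparum-infected red blood cells for 72 h at 37 C; lysis buffer (Tris, EDTA, saponin, Triton X, SYBR Green I) is added and fluorescence measured next morning; values normalized to controls.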

[13] = target: Cytochrome P450 3A4 (Homo sapiens) (UniProt P08684); assay: qHTS Assay for Activators of Cytochrome P450 3A4 (AID 885; active means well fitted curve in the direction sought with a large enough effect; an effect the other way counts as inactive or inconclusive; further: nearly all actives have a fitted effect of over 65% in size)
Cytochrome P450 3A4 (Homo sapiens), sequence (P08684 whole entry, looked up): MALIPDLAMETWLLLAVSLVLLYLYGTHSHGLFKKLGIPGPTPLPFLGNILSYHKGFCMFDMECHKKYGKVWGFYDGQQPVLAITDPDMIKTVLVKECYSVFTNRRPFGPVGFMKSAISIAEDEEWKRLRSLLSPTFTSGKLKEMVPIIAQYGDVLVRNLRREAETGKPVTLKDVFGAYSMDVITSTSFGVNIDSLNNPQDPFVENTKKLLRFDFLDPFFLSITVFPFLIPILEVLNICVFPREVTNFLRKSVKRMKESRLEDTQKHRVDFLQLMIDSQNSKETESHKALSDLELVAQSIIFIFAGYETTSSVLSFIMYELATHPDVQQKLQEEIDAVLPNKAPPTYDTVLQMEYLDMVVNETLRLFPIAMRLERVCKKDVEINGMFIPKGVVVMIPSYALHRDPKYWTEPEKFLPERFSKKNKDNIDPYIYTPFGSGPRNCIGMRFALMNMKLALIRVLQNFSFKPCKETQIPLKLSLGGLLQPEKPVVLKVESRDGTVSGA
In short: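 Luminescent readout of luciferin formed from 25 uM Luciferin-PPXE (KM level) by 20 nM CYP3A4 in 200 mM KPO4, with 60 min NADPH-driven reaction at room temperature after 10 min compound exposure. Ketoconazole (57 uM) defined 100% inhibition.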

[14] = target: Cytochrome P450 3A4 (Homo sapiens) (UniProt P08684); assay: qHTS Assay for Inhibitors and Substrates of Cytochrome P450 3A4 (AID 884; active means well fitted curve in the direction sought with a large enough effect; an effect the other way counts as inactive or inconclusive; further: nearly all actives have a fitted effect of over 50% in size; further: potency means the concentration at half of the fitted maximal effect)
In short: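 Luminescent readout of luciferin produced by CYP3A4 (20 nM) dealkylation of Luciferin-PPXE, 25 uM (its KM). NADPH-driven reaction ran 60 min at RT after 10 min compound preincubation; data scaled to 57 uM ketoconazole as 100% inhibition.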

[15] = Confirmation and Secondary Assay for Modulators of Hemoglobin Beta Chain Splicing at IVS2 705 locus (AID 930; active means well fitted curve in the direction sought with a large enough effect; an effect the other way counts as inactive or inconclusive;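 further: HeLa cells stably expressing the EGFP-705 splicing reporter; GFP fluorescence per well restored by corrected splicing of the IVS2-705 intron in EGFP; % of control where 0% means no effect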)
In short: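 Splice-correction reporter: EGFP cDNA split by beta-globin intron 2 bearing the 705 mutation, stably in HeLa. Compound incubation 2 days, 37C; fluorescent objects 5-250 µm summed per well.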

[16] = Confirmation and Secondary Assay for Modulators of Hemoglobin Beta Chain Splicing at IVS2 654 locus (AID 910; active means well fitted curve in the direction sought with a large enough effect; an effect the other way counts as inactive or inconclusive;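 further: HeLa cells stably carrying EGFP split by mutant beta-globin IVS2-654 intron; % of control where 0% means no effect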)
In short: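 HeLa cells stably expressing EGFP interrupted by β-globin IVS2-654 intron, seeded overnight in Opti-MEM/2% FCS, then treated 2 days at 37 °C. Restored splicing read as total peak GFP intensity per well by laser scanning cytometry (488 nm excitation, 500–520 nm emission); 500 nM antisense PNA as control.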

[17] = target: Cytochrome P450 2C9 (Homo sapiens) (UniProt P11712); assay: qHTS Assay for Inhibitors and Substrates of Cytochrome P450 2C9 (AID 883; active means well fitted curve in the direction sought with a large enough effect; an effect the other way counts as inactive or inconclusive; further: on the % scale 0 is the no-effect control and ±100 the full control effect; nearly all actives have a fitted effect of over 60% in size)
Cytochrome P450 2C9 (Homo sapiens), sequence (P11712 whole entry, looked up): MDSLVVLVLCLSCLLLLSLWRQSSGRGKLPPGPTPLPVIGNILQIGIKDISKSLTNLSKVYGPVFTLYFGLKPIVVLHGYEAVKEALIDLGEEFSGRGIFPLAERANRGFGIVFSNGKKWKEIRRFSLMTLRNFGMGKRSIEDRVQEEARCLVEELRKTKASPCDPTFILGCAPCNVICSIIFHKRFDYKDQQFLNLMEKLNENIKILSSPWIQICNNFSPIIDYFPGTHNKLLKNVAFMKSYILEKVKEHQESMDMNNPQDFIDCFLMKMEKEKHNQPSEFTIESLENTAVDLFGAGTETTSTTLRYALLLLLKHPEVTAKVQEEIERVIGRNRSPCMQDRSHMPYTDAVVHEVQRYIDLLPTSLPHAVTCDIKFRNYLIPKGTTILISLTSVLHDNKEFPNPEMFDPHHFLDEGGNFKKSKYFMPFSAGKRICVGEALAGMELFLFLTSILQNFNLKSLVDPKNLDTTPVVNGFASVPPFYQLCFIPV
In short: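 10nM CYP2C9 + 100uM Luciferin-H (=KM), 25mM KPO4; cpd 10 min 37C; NADPH regen, 60 min 37C; stop/detect with P450 Glo-Buffer 20 min; luminescence. Norm. to 57uM sulphaphenazole as full inhibition.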

[18] = qHTS Assay for Identification of Small Molecule Agonists for Hypoxia Response Element Signaling Pathway (AID 914; active means well fitted activation curve with a large enough effect in the signal ratio, with a control signal flat, not every such curve was filed as active; the % refers to the signal ratio; further: % of control where 0% means no effect); details: ME-180 (cervical carcinoma) HRE-bla reporter, beta-lactamase ratio, CoCl2, 17 h; activation: stronger effect = higher value
In short: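 Cells were plated overnight, pin-dosed with compound in a titration series, co-stimulated with EC50 CoCl2 and incubated 17 hours at 37 degrees Celsius. CCF4 substrate was then loaded, and AC50 values came from the 460nm/530nm ratio.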

[19] = measured here: cell count channel max response
[20] = measured here: lipid channel max response
[21] = at 7.69 µM (top of the series) unless noted

CN1CCCC[C@@H]1CCN1c2ccccc2Sc2ccc(S(C)=O)cc21 (stereo partly drawn)
inactive: Potency [1] > 11.4 µM | activity change, negative = inhibition ([2]; at 7.69 µM (top of the series)) -6.82% | activity change, negative = inhibition ([2]; at 17.2 µM (top of the series)) 10.1% | Potency [3] | activity change, negative = inhibition [4] 1.36% | activity, negative = inhibition ([5]; at 7.69 µM (top of the series)) 0.0805% | activity, negative = inhibition ([5]; at 17.2 µM (top of the series)) -1.79% | Potency [6] > 20.6 µM and > 46 µM | Potency [7] > 20.6 µM and > 9.22 µM | Potency [8] | Potency [9] | activity change, negative = inhibition ([10]; at 25.7 µM (top of the series)) -3.11% | Potency [11] | activity, negative = inhibition ([12]; parasite line A) 1.72% | activity, negative = inhibition ([12]; parasite line B) 1.85%
-6.84%: max response [10, 19]
-7.46%: max response [10, 20]

Cc1nc2cnc(N(C)C)nc2n(Cc2cccs2)c1=O
active: Potency [3] 1.26 µM
10.1%: max response [10, 19]
inactive: Potency [1] > 11.4 µM | activity change, negative = inhibition [2, 21] -12% | activity change, negative = inhibition [4] -7.11% | activity, negative = inhibition [5, 21] -2.49% | Potency [6] > 9.22 µM | Potency [7] > 46 µM | Potency [8] | Potency [13] | activity change, negative = inhibition ([10]; at 57.5 µM (top of the series)) 3.99%
16.8%: max response [10, 20]

CN(C)c1ccc(-c2cc(NCc3cccnc3)ncn2)cc1
active: Potency [3] 0.398 µM | Potency [14] 3.16 µM
14.7%: max response [10, 19]
inactive: Potency [1] > 11.4 µM | activity change, negative = inhibition [2, 21] -9.72% | activity change, negative = inhibition [4] 5.75% | activity, negative = inhibition [5, 21] 0.912% | Potency [6] > 46 µM | Potency [7] > 46 µM | Potency [8] | Potency [9] | Potency [13] | outcome [15] | activity change, negative = inhibition ([10]; at 57.5 µM (top of the series)) 7.63% | Potency [11]
22.6%: max response [10, 20]

Cc1cccc(CNc2ccnc(-c3ccc(C(=O)N(C)C)cc3)n2)c1
active: Potency [3] 25.1 µM
0.35%: max response [10, 20]
-6.92%: max response [10, 19]
inactive: Potency [1] > 11.4 µM | activity change, negative = inhibition [2, 21] -17.2% | activity change, negative = inhibition [4] 6.95% | activity, negative = inhibition [5, 21] -2.13% | Potency [6] > 46 µM | Potency [7] > 46 µM | Potency [8] | Potency [14] | Potency [16] | outcome [15] | activity change, negative = inhibition ([10]; at 57.5 µM (top of the series)) 7.06% | Potency [11]

COc1cccc(-c2nccc(NC3CCNCC3)n2)c1
active: Potency [3] 6.31 µM
4.24%: max response [10, 19]
inactive: Potency [1] > 11.4 µM | activity change, negative = inhibition [2, 21] 6.93% | activity change, negative = inhibition [4] 8.54% | activity, negative = inhibition [5, 21] 14.2% | Potency [6] > 46 µM | Potency [7] > 46 µM | Potency [8] | Potency [9] | Potency [16] | outcome [15] | activity change, negative = inhibition ([10]; at 57.5 µM (top of the series)) 0.723% | Potency [11]
1.95%: max response [10, 20]

O=C(c1cc(C(F)(F)F)cc(C(F)(F)F)c1)N1CCC2(CC1)CCN(c1ncccn1)CC2
13.8%: max response [10, 19]
inactive: Potency [1] > 11.4 µM | activity change, negative = inhibition [2, 21] -11.6% | Potency [3] | activity change, negative = inhibition [4] 28.8% | activity, negative = inhibition [5, 21] -7.73% | Potency [7] > 46 µM | Potency [8] | Potency [9] | Potency [17] | activation [18] 1.37% | activity change, negative = inhibition ([10]; at 57.5 µM (top of the series)) 3.41%
23.2%: max response [10, 20]

Reference: PubChem BioAssay (NCATS)
